Reference: PubChem BioAssay
Calls of active or inactive are those of the source.

How the values were obtained:
[1] = system: Human papillomavirus type 1a protein E7 (residues 44-93); test: HPV1a E7 fragment binders on microarrays, primary screen, biochemical, small-molecule microarray, residues 44-93, 635 nm fluorescence (AID 1108); details: small-molecule microarray binding, fluorescence 635 nm; higher = more signal;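 also: E7 fragment applied at 1 µg/mL in TBST for 1 h at 4 C; score combines spot fluorescence with its signal to noise ratio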
[2] = modulators of HCV replicon luciferase signal, primary screen, HCV replication inhibitor project, Huh7 cells, luciferase reporter (AID 1109); details: 48 h, higher = more signal;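 also: huh7 hepatoma cells harbouring a luciferase neomycin HCV replicon reporter; luciferase luminescence as measure of HCV replicon replication; test concentration not given here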
[3] = molecular target: Left-right determination factor 2 (Homo sapiens) (UniProt O00292); test: LEFTY2 binders on small-molecule microarrays, primary screen, biochemical, small-molecule microarray, 635 nm fluorescence scan (AID 1110); details: LEFTY2 binding, higher = more signal
[4] = molecular target: Calmodulin-1 (Homo sapiens) (UniProt P0DP23); test: CALM1 binders on microarrays, EGTA buffer, profiling panel, biochemical, small-molecule microarray, Cy5-labelled CALM1 (AID 1111); details: Cy5-CALM1 binding fluorescence, higher = more signal;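 also: labelled calmodulin applied in Tris saline Tween buffer holding calcium plus EGTA and DTT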
[5] = molecular target: Calmodulin-1 (Homo sapiens) (UniProt P0DP23); test: calcium-bound CALM1 binders on microarrays, profiling panel, artefact control for SMM control-protein annotation, biochemical, small-molecule microarray, Cy5-labelled CALM1, plus calcium (AID 1112); details: Cy5-CALM1 binding fluorescence, higher = more signal;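 also: score merges spot fluorescence with signal to noise from triplicate slides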
[6] = small-molecule microarray binders of probe aWnt5a, primary screen, biochemical, biotinylated probe, 635/667 nm fluorescence (AID 1113); details: higher = more signal;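 also: score merges 667 nm fluorescence intensity with signal-to-noise per printed feature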
[7] = small-molecule microarray binders of probe aShh, primary screen, biochemical, biotinylated probe, 635/667 nm fluorescence (AID 1114); details: higher = more signal;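 also: probe is biotin-labelled aShh protein from a stem cell growth factor screen; measures binding of labelled protein to compounds printed on the slide; score merges feature fluorescence at 667 nm with signal-to-noise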
[8] = small-molecule microarray binders of probe aNog, primary screen, biochemical, biotinylated probe, 635/667 nm fluorescence (AID 1115); details: higher = more signal;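 also: probe is biotinylated aNog protein used at 0.15 µg/mL for 1 h at 4 C; z-score combines 667 nm fluorescence of each spot with its signal to noise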
[9] = molecular target: Torsin-1A-interacting protein 1 (Homo sapiens) (UniProt Q5JTV8); test: LAP1 binders from COS7 cell lysate, primary screen, small-molecule microarray, 635/667 nm fluorescence (AID 1116); details: COS7-hLAP1 lysate binding, 635 nm fluorescence, higher = more signal
[10] = molecular target: Alpha-bungarotoxin (Bungarus multicinctus) (UniProt P60615); test: alpha-bungarotoxin binders on microarray, profiling panel, artefact control for SMM control protein annotation, biochemical, small-molecule microarray, Alexa647 label, 635/667 nm fluorescence (AID 1117); details: alpha-BTX-A647 binding fluorescence, higher = more signal
Albumin (Bos taurus) = Albumin (Bos taurus) (UniProt P02769); test: bovine serum albumin binders on microarray, profiling panel, artefact control for SMM control protein annotation, biochemical, small-molecule microarray, Alexa647 label, 635/667 nm fluorescence (AID 1118); details: BSA-A647 binding, fluorescence 635 nm, higher = more signal;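 also: score merges 667 nm emission intensity and signal-to-noise per printed compound spot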
[11] = small-molecule microarray binders of probe aXIP, primary screen, biochemical, NeuroSMM set, 635/667 nm fluorescence (AID 1119); details: higher = more signal, called active from +8 up or from −8 down;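 also: probe is the protein aXip251-270 applied at 1 µg/mL to compound-printed slides; binding of probe to printed compounds measured as 667 nm fluorescence plus signal to noise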
[12] = small-molecule binders of probe aNOTCH3, primary screen, biochemical, small-molecule microarray, 635/667 nm fluorescence (AID 1120); details: higher = more signal;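 also: probe is a biotin-tagged antibody raised against NOTCH3 rather than NOTCH3 protein; score merges spot fluorescence near 667 nm with spot signal to noise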
[13] = small-molecule binders of probe aNOTCH2, primary screen, biochemical, small-molecule microarray, 635/667 nm fluorescence (AID 1121); details: higher = more signal;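 also: score merges feature fluorescence read at 667 nm with its signal to noise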
[14] = molecular target: Carbonic anhydrase 2 (Homo sapiens) (UniProt P00918); test: CAII small-molecule binders, profiling panel, biochemical, small-molecule microarray, Alexa647-labelled CAII (AID 1122); details: CAII-A647 binding fluorescence, higher = more signal
[15] = COS7 lysate on small-molecule microarray, probe aHis, 635 nm (AID 1123); details: COS7 cell lysate, fluorescence, higher = more signal;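 also: z-score combines 667nm fluorescence intensity with signal-to-noise per printed compound spot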
[16] = compound binding in COS7 lysate, probe aLAP1, primary screen, cell lysate, small-molecule microarray (AID 1124); details: probe aLAP1, fluorescence, higher = more signal;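 also: lysate comes from COS7 cells expressing LAP1 and is applied at 0.3 µg/mL; score merges spot fluorescence near 667 nm with signal-to-noise over triplicate slides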
Sam68 (KHDRBS1) = test: Sam68 small-molecule binders, primary screen, biochemical, small-molecule microarray, 635 nm fluorescence (AID 1125); details: small-molecule microarray binding, higher = more signal;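 also: score merges 667 nm channel intensity with signal to noise over triplicate slides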
[17] = system: Chordin-like protein 2 (CHRDL2); test: CHRDL2 small-molecule binders, primary screen, biochemical, small-molecule microarray, 635 nm fluorescence (AID 1126); details: small-molecule microarray binding, fluorescence 635 nm; higher = more signal;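 also: printed compound slides probed with Chrdl2 protein at 4 µg/mL for 1 h at 4 C; score merges 667 nm emission intensity with signal to noise over three replicate slides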
[18] = molecular target: Concanavalin-A (Canavalia ensiformis) (UniProt P02866); test: ConA small-molecule binders, primary screen, artefact control for SMM control protein annotation, biochemical, small-molecule microarray, Alexa647 label, 635 nm (AID 1127); details: ConA-A647 binding fluorescence, higher = more signal;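 also: z combines 667 nm emission intensity with signal-to-noise across three replicate slides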
Concanavalin-A (Canavalia ensiformis), sequence (P02866 whole entry, looked up): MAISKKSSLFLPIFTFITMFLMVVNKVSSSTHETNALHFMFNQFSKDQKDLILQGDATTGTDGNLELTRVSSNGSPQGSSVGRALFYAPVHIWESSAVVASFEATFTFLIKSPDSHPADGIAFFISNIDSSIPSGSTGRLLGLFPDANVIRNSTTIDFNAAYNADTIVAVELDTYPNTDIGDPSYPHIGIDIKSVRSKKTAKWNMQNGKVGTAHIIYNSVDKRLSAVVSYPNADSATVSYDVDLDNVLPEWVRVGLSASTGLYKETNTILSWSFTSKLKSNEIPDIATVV

Left-right determination factor 2 (Homo sapiens), sequence (O00292 whole entry, looked up): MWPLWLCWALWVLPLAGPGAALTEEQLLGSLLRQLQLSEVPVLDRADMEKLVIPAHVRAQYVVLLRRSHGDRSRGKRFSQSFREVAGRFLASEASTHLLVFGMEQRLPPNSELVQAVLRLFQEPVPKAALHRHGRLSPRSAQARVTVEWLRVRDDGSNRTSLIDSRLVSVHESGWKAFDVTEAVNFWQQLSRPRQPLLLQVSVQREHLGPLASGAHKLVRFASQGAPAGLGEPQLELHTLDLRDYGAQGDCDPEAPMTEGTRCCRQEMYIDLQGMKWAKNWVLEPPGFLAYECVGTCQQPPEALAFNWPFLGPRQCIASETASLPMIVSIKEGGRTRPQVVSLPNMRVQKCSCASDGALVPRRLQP
Albumin (Bos taurus), sequence (P02769 whole entry, looked up): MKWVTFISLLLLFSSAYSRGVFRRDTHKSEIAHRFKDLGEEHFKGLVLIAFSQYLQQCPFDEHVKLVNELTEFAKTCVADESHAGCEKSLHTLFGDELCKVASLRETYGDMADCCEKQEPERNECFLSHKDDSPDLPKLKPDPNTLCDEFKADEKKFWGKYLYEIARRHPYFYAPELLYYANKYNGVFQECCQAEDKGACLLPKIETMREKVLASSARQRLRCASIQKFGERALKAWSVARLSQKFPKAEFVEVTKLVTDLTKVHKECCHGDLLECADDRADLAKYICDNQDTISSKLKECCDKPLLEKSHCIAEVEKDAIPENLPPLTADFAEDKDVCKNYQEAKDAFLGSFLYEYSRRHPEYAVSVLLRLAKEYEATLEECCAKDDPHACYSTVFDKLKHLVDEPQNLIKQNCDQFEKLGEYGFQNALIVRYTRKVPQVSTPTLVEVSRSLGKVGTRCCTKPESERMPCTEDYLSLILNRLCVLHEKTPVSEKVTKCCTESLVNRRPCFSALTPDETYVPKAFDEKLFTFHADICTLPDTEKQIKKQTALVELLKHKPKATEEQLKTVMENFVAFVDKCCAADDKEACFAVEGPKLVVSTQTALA
Torsin-1A-interacting protein 1 (Homo sapiens), sequence (Q5JTV8 whole entry, looked up): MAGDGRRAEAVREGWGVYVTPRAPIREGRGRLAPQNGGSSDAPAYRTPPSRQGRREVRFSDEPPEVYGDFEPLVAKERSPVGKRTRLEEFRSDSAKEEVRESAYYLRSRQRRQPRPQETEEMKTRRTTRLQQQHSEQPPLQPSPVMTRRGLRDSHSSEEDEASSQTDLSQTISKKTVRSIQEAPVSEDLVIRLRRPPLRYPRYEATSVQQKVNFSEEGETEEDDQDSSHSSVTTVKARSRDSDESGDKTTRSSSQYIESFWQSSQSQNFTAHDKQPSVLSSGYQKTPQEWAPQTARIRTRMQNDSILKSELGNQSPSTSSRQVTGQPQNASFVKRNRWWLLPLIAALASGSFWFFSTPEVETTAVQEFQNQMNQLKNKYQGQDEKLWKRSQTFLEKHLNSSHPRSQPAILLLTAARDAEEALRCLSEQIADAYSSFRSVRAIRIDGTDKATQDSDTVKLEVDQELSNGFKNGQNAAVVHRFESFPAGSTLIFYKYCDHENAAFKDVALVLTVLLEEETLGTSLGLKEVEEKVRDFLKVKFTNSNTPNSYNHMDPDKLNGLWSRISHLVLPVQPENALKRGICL
Alpha-bungarotoxin (Bungarus multicinctus), sequence (P60615 whole entry, looked up): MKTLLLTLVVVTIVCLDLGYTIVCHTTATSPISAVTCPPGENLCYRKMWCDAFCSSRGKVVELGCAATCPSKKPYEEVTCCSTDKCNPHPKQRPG

Row | SMILES | composite z-score [1] | z-score [2] | composite z-score [3] | composite z-score [4] | composite z-score [5] | composite z-score [6] | composite z-score [7] | composite z-score [8] | composite z-score [9] | composite z-score [10] | composite z-score (Albumin (Bos taurus)) | composite Z-score [11] | composite z-score [12] | composite z-score [13] | composite z-score [14] | composite z-score [15] | composite z-score [16] | composite z-score (Sam68 (KHDRBS1)) | composite z-score [17] | composite z-score [18]
1 | C[N+](C)(C)CCCC[C@@H]1NC(=O)[C@@H]2C[C@H](C(=O)NCc3ccc(F)cc3)[C@H](c3ccc(O)cc3)N2C1=O | 0.132 | -0.0213 | -0.392 | -0.1 | 0.0305 | -0.178 | -0.381 | -0.28 | 2.44 | 1.24 | -0.635 | -0.43 (inactive) | -0.307 | -0.0662 | 0.413 | 0.933 | 0.873 | -0.636 | 0.189 | 0.607
2 | CN(C)C(=O)[C@@]1(Cc2ccccc2CN=[N+]=[N-])COC(c2ccc(OCCCO)cc2)=N1 | 1.37 | -2 | -1.09 | 0.809 | 0.812 | -0.0478 | 0.0483 | -0.226 | -0.383 | 1.3 | 0.819 | -0.0705 (inactive) | -0.0048 | -0.156 | 0.572 | 1.78 | -0.0884 | 0.0673 | -0.781 | 1.04
3 | COC(=O)[C@@]1(Cc2ccc(OC)cc2)[C@H]2c3cc(C(=O)N(C)C)[nH]c3C[C@H]2CN1C(=O)c1ccccc1 | -0.65 | -0.536 | -0.228 | -0.0912 | -0.242 | -0.176 | 0.128 | 0.516 | -0.223 | 0.0334 | 0.0277 | 0.184 (inactive) | -0.0477 | 0.013 | 0.742 | 0.1 | -0.106 | -1.13 | -0.372 | 0.0575
4 | O=C1[C@@H]2[C@@H](CC(COc3ccccc3)=C([C@H](O)CCc3ccccc3)[C@@H]2CO)C(=O)N1Cc1ccccc1 | 0.778 | -2.21 | 0.399 | 0.615 | -0.346 | -0.1 | -0.0553 | -0.172 | 0.47 | 0.495 | 0.574 | 0.356 (inactive) | 0.15 | -0.148 | 0.42 | 1.05 | 0.424 | 0.582 | 0.249 | 0.929
5 | C=CC[C@@]1(C(=O)OC)N=C(c2ccc(OCCCO)cc2)O[C@@H]1c1ccccc1N=[N+]=[N-] | 1.48 | -0.992 | 0.684 | 0.17 | -0.483 | 0.0433 | 0.313 | 0.604 | 1.66 | 1.43 | -1.11 | 0.721 (inactive) | 0.477 | 0.12 | 0.475 | 2.76 | 0.568 | 1.29 | 1.33 | 0.896
6 | COCCCNC(=O)[C@@]1(CCS(=O)(=O)c2ccccc2)COC(c2ccc(OCCCO)cc2)=N1 | 0.0612 | -0.46 | -0.241 | 2.65 | 1.26 | 0.0919 | 0.363 | 2.04 | 3.1 | 3.34 | 0.595 | 0.197 (inactive) | 0.567 | 0.0551 | 0.919 | 3.36 | 0.706 | 1.14 | -0.804 | 0.945
7 | CCCCCC1=C2CNC(Cc3ccccc3)(C(=O)OC)C=C2C(C)C1=O (stereo not given) | 0.719 | -1.85 | -1.75 | 1.54 | 1.46 | -0.0643 | 0.45 | 1.7 | 1.64 | 0.175 | 0.638 | 0.881 (inactive) | 0.183 | 0.0878 | 0.648 | 2.17 | 0.984 | -0.49 | -1.52 | -0.86
8 | C=C(COC)/C(=C/C[C@@H](OC(C)=O)c1ccccc1OCCO)c1cnc2ccccc2c1 | 1.17 | -1.95 | 0.248 | 0.35 | -0.716 | -0.1 | 0.0796 | 0.329 | 1.73 | 1.56 | -0.209 | 0.72 (inactive) | 0.199 | -0.084 | 0.776 | 1.09 | 0.542 | 1.17 | 0.765 | 0.995
9 | COC(=O)[C@@]1(Cc2ccc(OC)cc2)[C@H]2c3cc(C(=O)N4CCCC4)n(Cc4c(CO)[nH]cc(C)c4=O)c3C[C@H]2CN1C(=O)c1ccccc1 | -0.78 | -1.4 | -0.181 | 2.05 | 0.593 | 0.0328 | -0.156 | 0.947 | 2.32 | 0.12 | 1.01 | -0.438 (inactive) | 0.0296 | 0.257 | 0.751 | 3.24 | 1.32 | 0.332 | -0.184 | 0.393
10 | Cc1ccc(S[C@]2(C(=O)NC3CC3)CC(=O)N(C(C)C)[C@@H]2c2ccc(CO)cc2I)cc1 | 1.17 | -2.21 | -0.792 | -0.462 | -0.0946 | 0.191 | -0.372 | -0.519 | 1.74 | -0.0074 | 0.899 | -0.6 (inactive) | -0.364 | -0.2 | 0.7 | 1.16 | 0.048 | 0.238 | -1.06 | 0.0412
11 | COc1ccc([Si](C)(C)[C@@H]2[C@@H](CC(=O)N(CCO)Cc3ccccc3)O[C@]3(C(=O)N(Cc4ccc(I)cc4)c4ccccc43)[C@H]2C)cc1 | 0.684 | -4.03 | 0.792 | 1.61 | 0.54 | -0.0718 | 0.531 | -0.0815 | 1.23 | 0.375 | -0.596 | 0.317 (inactive) | 0.456 | 0.02 | 0.414 | 0.568 | 0.965 | 0.793 | 1.36 | 0.817
